PMC7819943, “Rice protein-binding microarrays: a tool to detect cis-acting elements near promoter regions in rice”
The full ranking holds about 68,000 sequences; the median of “fluorescence intensity (a.u.)” is about 9,100, and the highest 2% start at about 16,000. Only a selection was taken, and the highest values are over-represented in it overall.

molecular target: OsWRKY34 (Oryza sativa, UniProt Q0JBA9 1-250); assay: protein-binding microarray (RPBM); PBS, 2% BSA, 51.3 ng/ul salmon testes DNA, 50 uM zinc acetate, 200 nM TF, 25 C, 1 h; high values mean tight binding; details: protein: recombinant; tags: N-terminal polyhistidine and DsRed monomer fusion (pET32a); label: CyDye5-dUTP incorporated in the synthesized complementary strand; 3' TTTTT single-stranded linker to array surface; dsDNA, one strand shown
Summary of the method: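 The binding signal for each feature is its fluorescence intensity in arbitrary units. An Axon 4000B scanner was used to read a custom Agilent array that had been made double-stranded with Cy5-dUTP primer extension, blocked with 2% BSA, incubated at 25 °C for 1 h with 200 nM protein in PBS, 2% BSA, salmon testes DNA and 50 µM zinc acetate, and washed. The protein was an N-terminal polyhistidine–DsRed transcription factor fusion from E. coli BL21-CodonPlus, purified on Ni–NTA.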

OsWRKY34, sequence (Q0JBA9 entry or part of it): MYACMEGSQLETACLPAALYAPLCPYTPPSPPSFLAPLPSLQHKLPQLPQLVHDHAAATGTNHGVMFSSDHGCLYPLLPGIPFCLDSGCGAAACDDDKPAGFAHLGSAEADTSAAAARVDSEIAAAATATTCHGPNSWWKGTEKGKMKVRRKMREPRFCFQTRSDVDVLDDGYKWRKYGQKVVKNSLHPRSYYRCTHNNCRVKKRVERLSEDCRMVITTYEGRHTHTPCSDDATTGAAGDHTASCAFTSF

“ATCAGCCTCATGCCCTTGTAGTCCATCGATCTGTCAGATCCGGAGTCACCTAGTGCAG” was tested. Which binding signal did it give?
The binding signal was 13300 fluorescence intensity (a.u.).

Which binding signal does the source give for “GATAGGTTGTGTGTGTGCAGTGTGTGTTTATAAGAGGTGACGGAGTCACCTAGTGCAG” here?
The binding signal was 10200 fluorescence intensity (a.u.).

“AATTTTTTTTCAGCTGATCGCCACTTTATTCTTTTCATACCGGAGTCACCTAGTGCAG” was tested. Which binding signal did it give?
The binding signal was 10200 fluorescence intensity (a.u.).

Which binding signal does the source give for “TTGTTGTTTTTCGGTACTGTTGATTGAATTAGTGTTATGTCGGAGTCACCTAGTGCAG” here?
The binding signal was 8120 fluorescence intensity (a.u.).

Which binding signal does the source give for “AAGCTGGTTTGGCTAATTGTGTTGTGTAACTATAAATCTTCGGAGTCACCTAGTGCAG” here?
The binding signal was 8280 fluorescence intensity (a.u.).

Which binding signal does the source give for “AAACAGGTCACTACTATCCTCCATATATATATATTTTAGACGGAGTCACCTAGTGCAG” here?
Its binding signal is 9110 fluorescence intensity (a.u.).

With “TTTTTACACGCGTTTTTTTTACATTGTCGTTTTTTTTTTGCGGAGTCACCTAGTGCAG” as the sequence, how does the binding signal read?
Its binding signal is 13500 fluorescence intensity (a.u.).

“TCTCAGCAGGGGAGGGGAGGGGAGGGGATCCTGGTGAGGTCGGAGTCACCTAGTGCAG” was tested. Which binding signal did it give?
Its binding signal is 15700 fluorescence intensity (a.u.).

With “GGGGCTGCTTGGGCTTGTGTTGTTTTTTTGGCAGATGCATCGGAGTCACCTAGTGCAG” as the sequence, how does the binding signal read?
Its binding signal is 19100 fluorescence intensity (a.u.).

With “GGTCAATTTAGGGCACACACCAAACCAGCCCTTACAACTTCGGAGTCACCTAGTGCAG” as the sequence, how does the binding signal read?
Its binding signal is 8620 fluorescence intensity (a.u.).

How did the binding signal turn out when “CCTCGCTCCGTCGCTCACAACCCGTCTCCTGCTCGATCCGCGGAGTCACCTAGTGCAG” was run?
The binding signal was 9140 fluorescence intensity (a.u.).

With “AATGTGACCAAGCCAACTTAACTTATTATACTTCTTAGTTCGGAGTCACCTAGTGCAG” as the sequence, how does the binding signal read?
The binding signal was 8680 fluorescence intensity (a.u.).

For “AGAGTTCTTATCCTAGTTTTTCCAACTCACTTATCTCGTTCGGAGTCACCTAGTGCAG”, which binding signal is on record?
The binding signal was 10900 fluorescence intensity (a.u.).

With “CCGCGCATTTTTTTGGTTCGAAATTCCTTTGCTAAGCAAACGGAGTCACCTAGTGCAG” as the sequence, how does the binding signal read?
The binding signal was 8380 fluorescence intensity (a.u.).

How did the binding signal turn out when “GAGGGGAGGGAGAGGTCGGAGATGGTTACCGGTGGGGAAGCGGAGTCACCTAGTGCAG” was run?
Its binding signal is 12300 fluorescence intensity (a.u.).

With “CAAACAAAATGGGTTTCTTCTTACGGTTGTGGGCTTTTTCCGGAGTCACCTAGTGCAG” as the sequence, how does the binding signal read?
Its binding signal is 17400 fluorescence intensity (a.u.).

Which binding signal does the source give for “GGAGATACGGCGAGGGGAGGGGACGGAGGGGCGGGGTGCGCGGAGTCACCTAGTGCAG” here?
Its binding signal is 24700 fluorescence intensity (a.u.).

How did the binding signal turn out when “TTTTGCGCGGATGGCCCTTTACTTTTCCCCTCTTGTCCTCCGGAGTCACCTAGTGCAG” was run?
Its binding signal is 10400 fluorescence intensity (a.u.).

How did the binding signal turn out when “TTCCAGTTAGCAACGCATTGAGCCATTTTTACATATTCTGCGGAGTCACCTAGTGCAG” was run?
The binding signal was 57100 fluorescence intensity (a.u.).

Which binding signal does the source give for “TCCACAACTGATTTTATTCCGACTTGTTTTTTTTTCTTTTCGGAGTCACCTAGTGCAG” here?
Its binding signal is 10800 fluorescence intensity (a.u.).

For “CCTATGAAGAAACTTACGCTGACGGCTGACCTAAACGTGCCGGAGTCACCTAGTGCAG”, which binding signal is on record?
The binding signal was 11000 fluorescence intensity (a.u.).

“CGTTTCTTGGCTGGTTTTCTTGGGCGGCGATCGATCGATGCGGAGTCACCTAGTGCAG” was tested. Which binding signal did it give?
Its binding signal is 8140 fluorescence intensity (a.u.).

Which binding signal does the source give for “ATTTTATTGTTGCGGTTGCCAATCAACAACGACGTCATTTCGGAGTCACCTAGTGCAG” here?
The binding signal was 9550 fluorescence intensity (a.u.).

How did the binding signal turn out when “TCTTCACATGCTATTTTGTGTTATTCTTGCCTATAAATGACGGAGTCACCTAGTGCAG” was run?
The binding signal was 8310 fluorescence intensity (a.u.).

“TTGTTCTTCTTTTTTGGTCTGGTTTTTTTTGTGGTTTCTTCGGAGTCACCTAGTGCAG” was tested. Which binding signal did it give?
The binding signal was 16700 fluorescence intensity (a.u.).

Which binding signal does the source give for “AGAGGTTTGGGGTTGGTTCATCTCGCGGGCTTGGGCGGCGCGGAGTCACCTAGTGCAG” here?
Its binding signal is 14400 fluorescence intensity (a.u.).

With “GGCGGAGCTCGGGATGTGGGAGGAGGAGGGCTATTTATTCCGGAGTCACCTAGTGCAG” as the sequence, how does the binding signal read?
The binding signal was 14400 fluorescence intensity (a.u.).

For “GTGAGGGTGTGGTTACAGTGGGTTGGTTTTTTTTCTCCCCCGGAGTCACCTAGTGCAG”, which binding signal is on record?
Its binding signal is 11800 fluorescence intensity (a.u.).

Which binding signal does the source give for “GTTGGAGTTGGAGGAGGTGGTGCCGTGGTGGGGATTGATGCGGAGTCACCTAGTGCAG” here?
The binding signal was 10500 fluorescence intensity (a.u.).

“TGAGCCTTGCTCGTCGGCGGCGAGGTGGGGTGGGGCGGGGCGGAGTCACCTAGTGCAG” was tested. Which binding signal did it give?
Its binding signal is 20800 fluorescence intensity (a.u.).

For “TCCGTTCCATCGTAATCCTTCTCCGATCCGAATTTGCTTCCGGAGTCACCTAGTGCAG”, which binding signal is on record?
Its binding signal is 9120 fluorescence intensity (a.u.).

“AGTAGCAGCAGCAGCAGCAGGCAGGAGGGAGTGGGTTTGTCGGAGTCACCTAGTGCAG” was tested. Which binding signal did it give?
The binding signal was 9600 fluorescence intensity (a.u.).

For “GAGTAGTAAGTTATATCCCTCAACCATTTCACTTCACACACGGAGTCACCTAGTGCAG”, which binding signal is on record?
Its binding signal is 9600 fluorescence intensity (a.u.).

With “GTGTTTGATTTGCCTCTCTTAAGAACCACTGTGAAAACATCGGAGTCACCTAGTGCAG” as the sequence, how does the binding signal read?
The binding signal was 9680 fluorescence intensity (a.u.).

For “AGCACCACCACCACCCCAGCGCCTCCTACTCCACCGGCTCCGGAGTCACCTAGTGCAG”, which binding signal is on record?
The binding signal was 8830 fluorescence intensity (a.u.).

With “CGTTGATTTGGTTTGGGTTAGTTATGGGTTTGATTTTTTTCGGAGTCACCTAGTGCAG” as the sequence, how does the binding signal read?
The binding signal was 20600 fluorescence intensity (a.u.).

“GAGTGTATTTCATCTCAAGTTAGCATGCGAGTTTTTTTTACGGAGTCACCTAGTGCAG” was tested. Which binding signal did it give?
The binding signal was 8210 fluorescence intensity (a.u.).

How did the binding signal turn out when “TGTTCGCGTCCATCGTTGACTTTTTCAACGCCATGCACGCCGGAGTCACCTAGTGCAG” was run?
The binding signal was 30900 fluorescence intensity (a.u.).

How did the binding signal turn out when “GGGAGGGAGAGGAGGCGGAGGAGGAGGAGGTGGAGGAGTACGGAGTCACCTAGTGCAG” was run?
The binding signal was 8610 fluorescence intensity (a.u.).

“AATGGTCAAACATGTGAGAAAAAGTCAACGGCGTTATCTACGGAGTCACCTAGTGCAG” was tested. Which binding signal did it give?
The binding signal was 15500 fluorescence intensity (a.u.).

Which binding signal does the source give for “TTGTGTGTTCTTCCATCTGGCAATGGCATCTGCAGCAGCACGGAGTCACCTAGTGCAG” here?
Its binding signal is 9530 fluorescence intensity (a.u.).

With “GCGGCCGGTCCGAGCGAGCGGAGAGGGAGGAGGCGGGGAGCGGAGTCACCTAGTGCAG” as the sequence, how does the binding signal read?
The binding signal was 8360 fluorescence intensity (a.u.).
